PLCg1 inh = PLC-gamma1 enzyme inhibitors, primary screen, biochemical, fluorescence, purified enzyme; 1-phosphatidylinositol 4,5-bisphosphate phosphodiesterase gamma-1 (Homo sapiens), P19174; fluorogenic substrate; inhibition, % at 12.2 µM; 370,000 compounds, 0.84% hits
HIF act = HIF pathway transcriptional activators, primary screen, cell-based, U2OS HRE-luciferase, luminescence; U2OS HRE-luciferase reporter; normalized: DMSO 0%, desferrioxamine 100%; activation, % at 7.5 µM (by protocol); 300,000 compounds, 0.32% hits; AID 1910, 2009;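 active = mean activation of at least 10% of the iron chelator positive control signal, with at least half of replicates also reaching 10%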
CR mimetic SO = reduction of superoxide in aged yeast, primary screen, HTS. S. cerevisiae aged cells, superoxide DHE fluorescence; hits give low values. superoxide response (% of plate mean), % at 10 µM. 330,000 compounds, 0.18% hits;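 active = superoxide response under a set limit, about three screen SD below normal, cut at about 65% in these data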;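 note: yeast aged for seven days with compound at 30 °C before DHE staining; 100% = average MFI of all compound-treated wells on the plate with controls excluded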
HGIII-sPLA2 inh = human group III sPLA2 inhibitors, primary screen, biochemical, QFRET, BODIPY PC-A2 liposome substrate; Group 3 secretory phospholipase A2 (Homo sapiens), Q9NZ20; 370,000 compounds, 0.56% hits; QFRET BODIPY PC-A2 liposome hydrolysis, fluorescence; inhibition, % at 12.2 µM; AID 743126, 2013;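 active = inhibition above mean plus 3 SD of compounds lying within the high and low control bounds, cut at about 19% in these data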;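 note: 0% = median of test compound wells and 100% = no enzyme DMSO wells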
PLCb3 inh = human PLC-beta3 inhibitors, primary screen, biochemical, fluorescence; 1-phosphatidylinositol 4,5-bisphosphate phosphodiesterase beta-3 (Homo sapiens), Q01970; Purified PLC-beta3, fluorogenic substrate; inhibition, % at 12.2 µM; 370,000 compounds, 0.18% hits; AID 720704, 2013; in the data active = inhibition above about 11%;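 note: 0% = median of compound wells on plate and 100% = full blocker control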
AHR activator = AHR activators, primary screen, cell-based, luminescence, luciferase reporter, human; Aryl hydrocarbon receptor (Homo sapiens), P35869; AHR-responsive luciferase reporter cells; activation, % at 5 µM; 320,000 compounds, 2.5% hits; AID 2796, 2010; in the data active = activation above about 47%;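 note: 0% = vehicle wells and 100% = reference agonist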
PLCgamma1 ctr = PLC-gamma1 enzyme inhibitors, counter-screen for PLC-beta3 inhibitor project, biochemical, fluorescence. shares compounds with PLCg1 inh. purified PLC-gamma1, fluorogenic substrate. inhibition, % at 12.3 µM. 3,300 compounds, 3.1% hits
PLCb3 confirm = PLC-beta3 inhibitor confirmation, biochemical, fluorescence, purified enzyme | 3,300 compounds, 1% hits | inhibition, % at 12.3 µM | fluorogenic substrate fluorescence | shares compounds with PLCg1 inh | AID 743261, 2014; in the data active = inhibition above about 11%
* = called active by the depositor; . = not tested or not shown. A selection: hits, their analogues and other compounds. The true share with any hit is near 3.9%. Cut-off read from the data, not from the text of the source, unless noted: active = inhibition above about 9.5%; inactive = the rest.

SMILES	PLCg1 inh	HIF act	CR mimetic SO	HGIII-sPLA2 inh	PLCb3 inh	AHR activator	PLCgamma1 ctr	PLCb3 confirm
CCOC(=O)c1ccc(Nc2nc(C)cc(C)c2C#N)cc1	-15	0	74	-3	-18	6	.	.
COc1ccc(CCN(C)C(=O)CCCN2C(=O)c3cccc4cccc(c34)C2=O)cc1OC	3	0	103	-4	-5	-2	.	.
Cc1cccc(-n2c(-c3ccccc3)c[nH]c2=S)c1C	3	1	108	15	1	6	.	.
COCc1cn(-c2ccc3c(c2)[C@]2(CC(=O)N(C)C2c2ccccc2)C(=O)N3CC(C)C)nn1 (stereo not given in full)	2	.	.	0	2	.	.	.
COc1ccc(N2CCN(CCNC(=O)c3ccc(NC(=O)C4CCCO4)cc3)CC2)cc1 (stereo not given)	11*	0	95	6	5	-3	4	2
CCOc1ccccc1NC(=O)c1ccc2nc[nH]c2c1	-1	0	108	-9	-2	-13	.	.
COc1ccccc1NC(=O)C(=O)c1cn(CC(=O)N2CCOCC2)c2ccccc12	-1	3	76	7	-1	25	.	.
COC(=O)[C@]12C[C@H](CC(=O)N3CCN(C(=O)C4CC4)CC3)C(=O)N(Cc3cccc4ccccc34)C1=C[C@H](C(C)C)O[C@@H]2C1CC1	0	.	.	-7	4	.	.	.
CCCC1CCC2(CC1)CCC2OC(=S)NCc1ccc(Cl)cc1 (stereo not given)	-3	.	.	6	2	.	.	.
O=C(CCNC(=O)c1ccccc1)NCCc1ccc(Cl)cc1	9.6*	-1	107	3	0	0	-5	-4
CCCN1C(=O)/C(=C2\SC(=S)N(c3c(C)n(C)n(-c4ccccc4)c3=O)C2=O)c2ccccc21	.	0	104	.	.	2	.	.
CC1(Cc2ccccc2OC(F)(F)F)C(=O)Nc2ccc(-c3ccsc3)cc21 (stereo not given)	11*	.	.	-1	-3	.	-1	1
CC(C)(C)Nc1scc(-c2ccccc2)[n+]1-c1ccccc1	9.7*	0	75	-35	-8	1	-4	-8
Cc1ccc(C(=O)N2CCN(S(=O)(=O)c3ccc(C)c([N+](=O)[O-])c3)C2)cc1	10*	0	118	-3	7	-1	-2	-1
COc1ccc(C(=O)Nc2ccccc2N2CCOCC2)cc1[N+](=O)[O-]	4	0	106	12	1	15	.	.
CCN(CC)S(=O)(=O)c1cccc(C(=O)N/N=C/c2cc(OC)c(O)c(OC)c2)c1	1	0	108	-9	-3	10	.	.
CN1CCN(C(=O)/C(=C/c2ccccc2)c2ccccc2)CC1	9.8*	1	88	0	9	-5	-6	-1
COc1cccc(NC(=O)C2CCN(c3cnccn3)CC2)c1	-22	1	101	7	-35	4	.	.
O=[N+]([O-])c1nccn1CC(O)CO (stereo not given)	10*	.	.	15	8	.	-2	2
Cn1cc(Cl)c(-c2n[nH]c(=S)n2-c2ccccc2)n1	2	0	119	4	-2	4	.	.
O=S(=O)(c1ccccc1)N1N=C(c2cccs2)CC1c1ccc(F)cc1 (stereo not given)	4	-1	99	7	12*	5	-4	-4
CC1Cc2nc(SCC(=O)Nc3ccc(F)cc3F)n(C)c(=O)c2S1 (stereo not given)	13*	0	97	-1	7	1	-7	-4
O=C(Oc1ccc(/C=N/NC(=O)c2ccco2)cc1)c1ccccc1	10*	.	93	-4	3	5	2	8
CNc1nc(N)c([N+](=O)[O-])c(Nc2cccc(Br)c2)n1	4	.	.	3	5	.	.	.
CC(=O)c1c(C)nc2ccc([N+](=O)[O-])cc2c1-c1ccccc1	14*	-9	104	10	5	-3	0	2
SMILES	PLCg1 inh	HIF act	CR mimetic SO	HGIII-sPLA2 inh	PLCb3 inh	AHR activator	PLCgamma1 ctr	PLCb3 confirm
O=C(O)c1ccc2c(c1Nc1ccccc1)C(=O)c1ccccc1C2=O	10*	-10	134	3	2	22	4	4
CCOC(=O)c1cccc(NC(=O)CN(C)S(=O)(=O)c2ccc(Br)s2)c1	2	.	.	-15	0	.	.	.
Nc1ncnc2c1ncn2[C@@H]1O[C@H](C(=O)N(CCC2=CCCCC2)CC2CC2)[C@@H](O)[C@H]1O	3	.	.	6	6	.	.	.
COCCCNCC1C(Oc2ccc(Cl)cc2)C(=O)N1c1ccccc1C (stereo not given)	9.9*	0	101	11	-1	1	-3	-2
Cc1ccc(CN2CCN(Cc3cccc4c3OCO4)CC2CCO)cc1 (stereo not given)	5	0	107	7	15*	15	-5	-12
O=C(N/N=C/c1cn(Cc2ccccc2)c2ccccc12)c1ccncc1	-27	-1	113	-12	-34	24	.	.
O=[N+]([O-])c1cccnc1SCc1ccccc1	15*	1	102	10	0	2	2	0
CCc1nc(Nc2ccccc2)c2oc3ccccc3c2n1	-119	0	102	-4	-158	22	.	.
COc1ccccc1N1CCN(S(=O)(=O)CCNC(=O)C2CC(=O)N(c3ccccc3)C2)CC1 (stereo not given)	1	0	100	-2	-10	1	.	.
CC(=O)N(c1cccc(Cl)c1)c1nc(C)cc(C)c1C#N	1	0	92	-5	-7	9	.	.
CCOC(=O)N1CCN(CCC(=O)Nc2ccc(C)cc2)CC1	11*	0	82	3	1	5	0	-2
Cc1cc(=O)n(C)c(=O)n1CCCCCN1CCCC1	11*	0	107	11	7	0	3	4
Cc1cc(N2CCCCC2)nc(SCc2ccc(C#N)cc2)n1	11*	-1	110	-22	6	0	-1	-1
O=C(O)CSc1nnc(-c2ccc(Cl)cc2Cl)n1Cc1ccccc1	0	0	117	-3	0	0	.	.
O=c1[nH]c(/C=C/c2ccc(Cl)cc2Cl)c([N+](=O)[O-])c(=O)[nH]1	-2	0	101	-1	-5	1	.	.

Screens: PubChem BioAssay, several laboratories
